Experimental findings from PubChem BioAssay are described below.

Structures are written as SMILES. The source made the active and inactive calls. How the calls were made is not given here.

This test concerns Aerobactin synthetase IucA (Klebsiella pneumoniae hvKP1). Kind of test: Biochemical IucA enzyme inhibition primary screen of the Spectrum library (AID 1346200).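 Further: 100% = wells without compound and 0% = wells lacking enzyme.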 The conditions noted are these: malachite green pyrophosphate, A620, at 8 µM, stronger effect = lower value.
With `CCN(CC)C(C)CN1c2ccccc2Sc2ccccc21` (stereo not given), the activity remaining is 109% (inactive).
The value for `COC1=CC(=O)C(C(=O)c2ccccc2)=CC1=O` was 93.6% (inactive).
In the case of `CC(C)c1cccc(O)c(=O)c1`, the activity remaining is 123% (inactive).
Under `COC(=O)C[C@H]1C(C)(C)C(=O)[C@@H]2CC3C4=CC(=O)O[C@@H](c5ccoc5)[C@]4(C)CCC3C1(C)C2=O` (stereo not given in full) stands 120% (inactive); under `Oc1c(Cl)cc(Cl)c(Cl)c1Cc1c(O)c(Cl)cc(Cl)c1Cl`, 118% (inactive); under `CC(NCCc1ccc(O)cc1)C(O)c1ccc(O)cc1` (stereo not given), 115% (inactive).
The value for `CC1(C)S[C@@H]2[C@H](NC(=O)C(C(=O)O)c3ccccc3)C(=O)N2[C@H]1C(=O)O` (stereo not given in full) was 114% (inactive); that for `CCOc1nc2cccc(C(=O)OC(C)OC(=O)OC3CCCCC3)c2n1Cc1ccc(-c2ccccc2-c2nn[nH]n2)cc1` (stereo not given) was 104% (inactive); that for `O=C(NC1CCCCC1)NC1CCCCC1` was 71.2% (inactive).
Under `C[C@H]1C(=O)CCC2[C@]3(C)CC[C@@]4(C)C5CC(C)(C)CC[C@]5(C)CC[C@]4(C)C3CC[C@@]21C` (stereo not given in full) stands 105% (inactive); under `COC1=CC(=O)C(O)=C/C1=C\C=C\c1ccccc1`, 106% (inactive).
As to `O=C(Cc1ccccc1)NO`, the activity remaining was 109% (inactive).
Under `CC1CCC(NC(=O)N(CCCl)N=O)CC1` (stereo not given) stands 106% (inactive); under `COC(=O)C1=CO[C@@H](C)[C@@H]2CN3CC[C@@]4(C(=O)Nc5ccccc54)[C@@H]3CC12` (stereo not given in full), 107% (inactive); under `CC1(C)C(=O)C=C[C@@]2(C)C1CC(=O)[C@@]1(C)C3=CC(=O)O[C@@H](c4ccoc4)[C@]3(C)CCC12` (stereo not given in full), 107% (inactive).
